The panel holds about 79,000 compounds, 15% with a hit somewhere; the sample as a whole holds those more often. Unmarked numbers belong to inactive results. Calls of active or inactive are those of the source. Rule as the data show it: active = growth inhibition above about 70%; inactive = the rest.

Data on nine molecules can be found in PubChem BioAssay (NCI).

Experiment [1] can be described thus: NCI Yeast Anticancer Drug Screen. Data for the rad50 strain (AID 155).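 Also: 0% = growth of vehicle-only cultures of the same strain.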 To be noted: S. cerevisiae rad50 strain growth inhibition, stronger effect = higher value. Summed up: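 Inhibition values express reduced yeast growth in compound-treated cultures relative to vehicle-treated controls.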
The nature of experiment [2]: NCI Yeast Anticancer Drug Screen. Data for the mec2-1 strain (AID 157). To be noted: S. cerevisiae mec2-1 strain, stronger effect = higher value. The method, boiled down:
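Strain: mec2-1 (DNA repair/cell cycle alteration). Compound exposure, then growth measured; inhibition expressed relative to vehicle.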

Experiment [3] in a line: NCI Yeast Anticancer Drug Screen. Data for the sgs1 mgt1 strain (AID 161).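 Also: 0% = growth of cultures given vehicle only.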 As to conditions: S. cerevisiae sgs1 mgt1 strain, stronger effect = higher value. The method, boiled down: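 Test agents were incubated with a DNA-repair-mutant yeast strain. Growth was then read and compared against vehicle-treated controls.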
The nature of experiment [4]: NCI Yeast Anticancer Drug Screen. Data for the cln2 rad14 strain (AID 165).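 Also: 0% = growth equal to vehicle treated cultures.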 As to conditions: S. cerevisiae cln2 rad14 strain, stronger effect = higher value. The method, boiled down: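 Compounds are applied to the cln2 rad14 yeast strain, and growth is then compared with that of vehicle-treated cultures to give inhibition.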
The nature of experiment [5]: NCI Yeast Anticancer Drug Screen. Data for the bub3 strain (AID 167). As to conditions: S. cerevisiae bub3 mutant strain, stronger effect = higher value. The method, boiled down: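 Steps: expose the mutant yeast strain to compound; grow alongside vehicle-treated cultures; measure growth; express inhibition against the vehicle cultures.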
Experiment [6] is described as follows: NCI Yeast Anticancer Drug Screen. Data for the mlh1 rad18 strain (AID 175). To be noted: S. cerevisiae mlh1 rad18 strain growth inhibition, stronger effect = higher value. The method, boiled down: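 Read-out is yeast growth inhibition, calculated against vehicle-only controls. The compound was applied to a strain engineered with DNA damage repair alterations.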
[7] abbreviates: at 5.0 µM (retest, dose inferred, filed as 0.5).
Where [8] appears, read: at 50.0 µM (retest, dose inferred, filed as 5.0).

Turning to `O=[N+]([O-])c1ccc2c(c1)Cc1ccccc1-2`, the growth inhibition is 15% in experiment [1] (setting [7]); -11% in experiment [1] (setting [8]); 63.5% in experiment [1] (at 50.0 µM); -10% in experiment [2] (setting [7]); -25% in experiment [2] (setting [8]); 9.35% in experiment [2] (at 50.0 µM). The growth inhibition is 8% in experiment [3] (setting [7]); 5% in experiment [3] (setting [8]); 25.2% in experiment [3] (at 50.0 µM); -2% in experiment [4] (setting [7]); -20% in experiment [4] (setting [8]); -13.5% in experiment [4] (at 50.0 µM). In addition, the growth inhibition in experiment [5] (setting [7]) was 0%; in experiment [5] (setting [8]), -59%; in experiment [5] (at 50.0 µM), -17.2%; in experiment [6] (setting [7]), 20%; in experiment [6] (setting [8]), 2%; in experiment [6] (at 50.0 µM) it was 67.2%.
Regarding `C[n+]1ccccc1C[n+]1ccccc1`, the growth inhibition was 4% in experiment [1] (setting [7]); 28% in experiment [1] (setting [8]); 67.4% in experiment [1] (at 50.0 µM); 5% in experiment [2] (setting [7]); 17% in experiment [2] (setting [8]); 36.1% in experiment [2] (at 50.0 µM). Further, the growth inhibition was 1% in experiment [3] (setting [7]); 35% in experiment [3] (setting [8]); 66.8% in experiment [3] (at 50.0 µM); 6% in experiment [4] (setting [7]); 14% in experiment [4] (setting [8]); -10.1% in experiment [4] (at 50.0 µM). Further, the growth inhibition in experiment [5] (setting [7]) was 2%; in experiment [5] (setting [8]), 20%; in experiment [5] (at 50.0 µM), 26.2%; in experiment [6] (setting [7]) it was 15%; in experiment [6] (setting [8]), 17%; in experiment [6] (at 50.0 µM) it was 53.9%.
Consider `CCOc1ccc(NC(=O)/C(=N\N)C(C(=O)OC)c2nc3ccc(Cl)cc3[nH]c2=O)cc1` (configuration not stated), for which the growth inhibition in experiment [1] (setting [7]) is -14%; in experiment [1] (setting [8]), -17%; in experiment [1] (at 50.0 µM), -12.9%; in experiment [2] (setting [7]), -1%; in experiment [2] (setting [8]) it was -10%; in experiment [2] (at 50.0 µM) it was -13.1%. Moreover, the growth inhibition in experiment [3] (setting [7]) was -8%; in experiment [3] (setting [8]), -3%; in experiment [3] (at 50.0 µM), -24.4%; in experiment [4] (setting [7]), -25%; in experiment [4] (setting [8]), -8%; in experiment [4] (at 50.0 µM), 80.2% (active). For the same molecule, the growth inhibition in experiment [5] (setting [7]) is -6%; in experiment [5] (setting [8]), 5%; in experiment [5] (at 50.0 µM), -26.5%; in experiment [6] (setting [7]), -7%; in experiment [6] (setting [8]), -8%; in experiment [6] (at 50.0 µM) it was -1.5%.
Take `CCN(CC)CC(O)CNc1ccc(NCC2CO2)c2c1C(=O)c1ccccc1C2=O` (configuration not stated): the growth inhibition in experiment [1] (setting [7]) is 71% (active); in experiment [1] (setting [8]), 76% (active); in experiment [1] (at 50.0 µM) it was 34.1%; in experiment [2] (setting [7]), 23%; in experiment [2] (setting [8]) it was 79% (active); in experiment [2] (at 50.0 µM) it was 25.6%. Further, the growth inhibition in experiment [3] (setting [7]) was 76% (active); in experiment [3] (setting [8]), 84% (active); in experiment [3] (at 50.0 µM), 48.8%; in experiment [4] (setting [7]) it was 49%; in experiment [4] (setting [8]), 83% (active); in experiment [4] (at 50.0 µM) it was 56%. The growth inhibition in experiment [5] (setting [7]) was 43%; in experiment [5] (setting [8]) it was 59%; in experiment [5] (at 50.0 µM), -36%; in experiment [6] (setting [7]) it was 52%; in experiment [6] (setting [8]), 74% (active); in experiment [6] (at 50.0 µM), 59%.
For `Cc1cc(=O)oc2cc(O)cc(O)c12`, the growth inhibition was 0% in experiment [1] (setting [7]); -1% in experiment [1] (setting [8]); 16.5% in experiment [1] (at 50.0 µM); -4% in experiment [2] (setting [7]); -2% in experiment [2] (setting [8]); -8.95% in experiment [2] (at 50.0 µM). Further, the growth inhibition in experiment [3] (setting [7]) is -11%; in experiment [3] (setting [8]) it was -4%; in experiment [3] (at 50.0 µM), -8.8%; in experiment [4] (setting [7]) it was 0%; in experiment [4] (setting [8]) it was -11%; in experiment [4] (at 50.0 µM), -18.6%. Moreover, the growth inhibition in experiment [5] (setting [7]) is -3%; in experiment [5] (setting [8]), 6%; in experiment [5] (at 50.0 µM), -14.7%; in experiment [6] (setting [7]), -5%; in experiment [6] (setting [8]), 1%; in experiment [6] (at 50.0 µM) it was 6.8%.
Regarding `CCCCCCCCCCCC(=O)OC(C)C(=O)NCCCC` (configuration not stated), the growth inhibition in experiment [1] (setting [7]) was 0%; in experiment [1] (setting [8]) it was 21%; in experiment [1] (at 50.0 µM), -18.2%; in experiment [2] (setting [7]), 0%; in experiment [2] (setting [8]) it was 18%; in experiment [2] (at 50.0 µM), 13.6%. In addition, the growth inhibition was 2% in experiment [3] (setting [7]); 68% in experiment [3] (setting [8]); -2.05% in experiment [3] (at 50.0 µM); -2% in experiment [4] (setting [7]); -3% in experiment [4] (setting [8]); 26.4% in experiment [4] (at 50.0 µM). The growth inhibition in experiment [5] (setting [7]) is -1%; in experiment [5] (setting [8]), 9%; in experiment [5] (at 50.0 µM) it was -5.95%; in experiment [6] (setting [7]) it was -17%; in experiment [6] (setting [8]), 32%; in experiment [6] (at 50.0 µM) it was 75.2% (active).
With `Cn1c(-c2ccccc2)c(/C=C/C2=[N+](C)c3ccccc3C2(C)C)c2ccccc21`, the growth inhibition in experiment [1] (setting [7]) was 88% (active); in experiment [1] (setting [8]), 99% (active); in experiment [1] (at 50.0 µM), 99.6% (active); in experiment [2] (setting [7]), 72% (active); in experiment [2] (setting [8]), 99% (active); in experiment [2] (at 50.0 µM), 99.6% (active). In addition, the growth inhibition in experiment [3] (setting [7]) is 96% (active); in experiment [3] (setting [8]), 56%; in experiment [3] (at 50.0 µM) it was 99.6% (active); in experiment [4] (setting [7]), 59%; in experiment [4] (setting [8]), 98% (active); in experiment [4] (at 50.0 µM) it was 99% (active). In addition, the growth inhibition in experiment [5] (setting [7]) is 93% (active); in experiment [5] (setting [8]), 100% (active); in experiment [5] (at 50.0 µM) it was 99.5% (active); in experiment [6] (setting [7]) it was 89% (active); in experiment [6] (setting [8]), 99% (active); in experiment [6] (at 50.0 µM) it was 99% (active).
`O=C(/C=C/C(Cl)(Cl)Cl)Nc1ccc(Cl)cc1`: the growth inhibition in experiment [1] (setting [7]) was -6%; in experiment [1] (setting [8]), 16%; in experiment [1] (at 50.0 µM), 71.8% (active); in experiment [2] (setting [7]) it was 42%; in experiment [2] (setting [8]), 21%; in experiment [2] (at 50.0 µM), 85% (active). Moreover, the growth inhibition was -4% in experiment [3] (setting [7]); 43% in experiment [3] (setting [8]); 81% (active) in experiment [3] (at 50.0 µM); 25% in experiment [4] (setting [7]); 8% in experiment [4] (setting [8]); 77.5% (active) in experiment [4] (at 50.0 µM). For the same molecule, the growth inhibition in experiment [5] (setting [7]) is 9%; in experiment [5] (setting [8]) it was 3%; in experiment [5] (at 50.0 µM), 75.9% (active); in experiment [6] (setting [7]), 18%; in experiment [6] (setting [8]), 64%; in experiment [6] (at 50.0 µM), 85% (active).
`N#CC(I)CS(=O)(=O)c1ccccc1` (configuration not stated): the growth inhibition is 99% (active) in experiment [1] (setting [7]); 99% (active) in experiment [1] (setting [8]); 54.7% in experiment [1] (at 50.0 µM); 100% (active) in experiment [2] (setting [7]); 99% (active) in experiment [2] (setting [8]); 98.7% (active) in experiment [2] (at 50.0 µM). Further, the growth inhibition in experiment [3] (setting [7]) is 99% (active); in experiment [3] (setting [8]), 99% (active); in experiment [3] (at 50.0 µM), 99.3% (active); in experiment [4] (setting [7]) it was 99% (active); in experiment [4] (setting [8]), 99% (active); in experiment [4] (at 50.0 µM) it was 55%. The growth inhibition is 99% (active) in experiment [5] (setting [7]); 99% (active) in experiment [5] (setting [8]); 45.4% in experiment [5] (at 50.0 µM); 99% (active) in experiment [6] (setting [7]); 98% (active) in experiment [6] (setting [8]); 42.7% in experiment [6] (at 50.0 µM).
